We go through six compounds from PubChem BioAssay (NCATS).

“And” between values parts separate entries of the source, which are not always exact repeats. Equal entries are not always repeated. Results filed as inconclusive are left out. The source made the active and inactive calls. Unless noted, calls come from the whole dose curve; as a rule, active = well fitted curve in either direction with a large enough effect (not every such curve was filed as active); inconclusive = small, poorly fitted or top-dose-only effect, or another doubt; inactive = flat fitted curve, though single readings scatter. Some results are limits rather than exact numbers.

In test [1] the target is Lysosomal acid glucosylceramidase (Homo sapiens) (UniProt P04062). Nature of the test: Glucocerebrosidase-p2 (AID 348; in the data active = potency below about 10 µM; note: potency is the fitted concentration of half-maximal effect). The conditions noted are these: purified GBA, blue fluorogenic substrate, 40 min. The method, boiled down: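 Compounds titrated from 0.6 nM upwards against 0.2 nM enzyme in pH 5.9 citric acid/KH2PO4, taurocholate, tween-20; blue fluorogenic substrate 80 uM, 40 min room temperature, stopped and read Ex 365/Em 440 for AC50.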
Chain of Lysosomal acid glucosylceramidase (Homo sapiens) (P04062 whole entry, looked up): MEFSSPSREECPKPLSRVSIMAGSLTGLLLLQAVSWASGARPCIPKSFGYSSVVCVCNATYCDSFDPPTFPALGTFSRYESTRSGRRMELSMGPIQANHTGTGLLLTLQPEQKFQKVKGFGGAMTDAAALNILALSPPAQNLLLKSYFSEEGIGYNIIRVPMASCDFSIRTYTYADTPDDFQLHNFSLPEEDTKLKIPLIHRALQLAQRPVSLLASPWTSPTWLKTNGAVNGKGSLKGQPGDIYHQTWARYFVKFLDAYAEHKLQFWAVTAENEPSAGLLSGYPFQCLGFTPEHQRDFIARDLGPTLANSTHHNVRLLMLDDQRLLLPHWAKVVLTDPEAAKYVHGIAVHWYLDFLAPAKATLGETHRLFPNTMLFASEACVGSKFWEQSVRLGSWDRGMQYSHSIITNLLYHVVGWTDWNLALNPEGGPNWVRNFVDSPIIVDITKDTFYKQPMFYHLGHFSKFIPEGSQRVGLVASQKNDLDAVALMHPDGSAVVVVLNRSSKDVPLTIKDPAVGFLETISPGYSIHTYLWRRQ

The nature of test [2]: AP1 Signaling Pathway (AID 357).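 Note: ME-180 reporter cells stimulated with EGF at its EC50 level; % is set by controls: 0 for no effect and ±100 for the full control effect.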 Particulars: ME-180 AP-1-bla reporter, EGF-induced, beta-lactamase ratio, 5 h. The gist of the method: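 Titration-series screen for positive or negative modulators of EC50 EGF-induced signaling in ME-180 cells carrying an AP-1-driven beta-lactamase reporter. After 5 hours at 37 degrees Celsius, CCF4 460nm/530nm emission ratio gave %Activity; AC50 values derived.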

Test [3] addresses Cytochrome P450 1A2 (Homo sapiens) (UniProt P05177). Briefly: p450-cyp1a2 (AID 410; calls by dose curve; note: potency is the fitted concentration of half-maximal effect). The conditions noted are these: recombinant CYP1A2, luciferin-ME demethylation, luminescence; series mostly up to 57 µM. The gist of the method:
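Luminescent readout of luciferin formed from Luciferin-ME by human CYP1A2; data normalized against complete inhibition by 57 uM furafylline. Enzyme 20nM, substrate 100uM at Km, 100mM KPO4 buffer, 60 min reaction at room temperature.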

A short description of test [4]: NFAT Signaling Pathway (AID 444).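 Note: carbachol stimulus at about its EC50 of 1 µM final; % is set by controls: 0 for no effect and ±100 for the full control effect.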 The conditions noted are these: Jurkat NFAT-bla M1, carbachol, beta-lactamase ratio, 5 h; at 7.69 µM (top of the series) unless noted. The method, boiled down:
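Jurkat cells with NFAT-driven β-lactamase reporter and co-expressed M1 receptor, stimulated with carbachol (final 1 uM, ~EC50), compound titration, 5 h at 37 °C. CCF4 loaded 1 h at RT; 460/530 nm ratio gave %activity and AC50.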

A short description of test [5]: Stat Signaling Pathway (AID 446).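 Note: ME-180 cervical cancer cells given 40 pM IL-6 alongside compound; SIE-controlled beta-lactamase reporter measured as 460/530 nm FRET emission ratio; % is set by controls: 0 for no effect and ±100 for the full control effect.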 Particulars: ME-180 SIE beta-lactamase reporter, IL-6 stimulated, 5 h. The gist of the method: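 Reporter line: ME-180 cervical carcinoma, SIE-beta-lactamase. Treatment: compound with 40 pM IL-6, 5 hrs, 37 C, in low-serum OPTI-MEM with 10 mM HEPES pH 7.3. Detection: 460/530 nm fluorescence.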
In test [6] the target is Glucocorticoid receptor (Homo sapiens) (UniProt P04150). Nature of the test: GR-GFP Redistribution (AID 450;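 active = compounds whose dose series gives a full or clear partial fitted curve of increased nuclear translocation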; note: potency is the fitted concentration of half-maximal effect). The conditions noted are these: U2OS GR-GFP nuclear translocation, laser cytometry, 2 h.
Chain of Glucocorticoid receptor (Homo sapiens) (P04150 whole entry, looked up): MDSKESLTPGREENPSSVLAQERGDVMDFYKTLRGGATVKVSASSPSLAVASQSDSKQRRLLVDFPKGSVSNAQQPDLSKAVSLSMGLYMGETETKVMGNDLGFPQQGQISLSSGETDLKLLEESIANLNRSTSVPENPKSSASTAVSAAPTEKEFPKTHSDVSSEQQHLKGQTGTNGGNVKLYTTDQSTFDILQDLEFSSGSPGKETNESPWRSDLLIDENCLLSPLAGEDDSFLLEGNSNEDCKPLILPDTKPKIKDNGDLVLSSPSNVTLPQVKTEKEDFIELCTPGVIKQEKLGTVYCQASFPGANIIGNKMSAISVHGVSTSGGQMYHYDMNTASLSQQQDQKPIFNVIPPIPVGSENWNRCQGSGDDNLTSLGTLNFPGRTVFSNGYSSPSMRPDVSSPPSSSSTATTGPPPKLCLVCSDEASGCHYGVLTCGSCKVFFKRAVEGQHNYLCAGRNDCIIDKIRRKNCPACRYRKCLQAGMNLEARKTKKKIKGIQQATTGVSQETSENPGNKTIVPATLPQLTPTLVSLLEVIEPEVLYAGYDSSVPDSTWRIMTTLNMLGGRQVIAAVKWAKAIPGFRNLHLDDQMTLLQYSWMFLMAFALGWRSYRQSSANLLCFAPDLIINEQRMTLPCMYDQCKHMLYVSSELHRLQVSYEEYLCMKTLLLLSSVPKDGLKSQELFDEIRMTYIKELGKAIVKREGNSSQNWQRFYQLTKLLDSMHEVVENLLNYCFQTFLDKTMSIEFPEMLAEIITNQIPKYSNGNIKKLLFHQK
Test [7] shares this target. Nature of the test: GR-EFC Redistribution (AID 451; calls by dose curve; note: potency is the fitted concentration of half-maximal effect). The conditions noted are these: CHO-K1 GR-EFC translocation, beta-gal luminescence, 2 h. The gist of the method:
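CHO-K1 cells expressing nuclear EA and GR-ED fragments of b-gal; compounds titrated up to 46 uM final, 2 h at 37 C. GR nuclear translocation read as complemented b-gal luminescence after 1 h RT detection.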

Test [8] has as its target Mitogen-activated protein kinase 10 (Mus musculus) (UniProt Q61831). Nature of the test: JNK3 AlphaScreen Assay (AID 530).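 Note: kinase came from lysate of stimulated human HepG2 cells; signal reports phosphorylation of biotinylated GST-cJun 1-79 at Ser73 with 10 µM ATP; % is set by controls: 0 for no effect and ±100 for the full control effect.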 Particulars: JNK3 lysate, c-Jun phosphorylation; series mostly up to 57.1 µM. The gist of the method:
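Pre-activated (IL-1β/TNFα) JNK3 in HepG2 lysates phosphorylates biotin-GST-cJun(1-79), 10 uM ATP; anti-phospho-cJun(Ser73) AlphaScreen read at room temperature, pH 7.6 Tris buffer. Compounds pre-incubated 15 min as titrations.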

In test [9] the target is Cytochrome P450 3A4 (Homo sapiens) (UniProt P08684). Briefly: qHTS Assay for Activators of Cytochrome P450 3A4 (AID 885; active = well fitted curve in the direction sought with a large enough effect; an effect the other way counts as inactive or inconclusive; note: nearly all actives have a fitted effect of over 65% in size). The conditions noted are these: recombinant CYP3A4, Luciferin-PPXE luminescence, 60 min; series mostly up to 57.1 µM. The method, boiled down:
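Signal was normalized against complete inhibition by 57 uM ketoconazole. The reaction used 20nM CYP3A4 with 25uM Luciferin-PPXE, 10-min compound preincubation and a 60-min NADPH-supported step at RT.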

Test [10] addresses Cytochrome P450 2C19 (Homo sapiens) (UniProt P33261). Nature of the test: qHTS Assay for Inhibitors and Substrates of Cytochrome P450 2C19 (AID 899; active = well fitted curve in the direction sought with a large enough effect; an effect the other way counts as inactive or inconclusive; note: potency is the fitted concentration of half-maximal effect; nearly all actives have a fitted effect of over 60% in size). Particulars: recombinant CYP2C19, luciferin-H EGE luminescence; series mostly up to 57.1 µM. The method, boiled down:
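Signal comes from luciferase acting on luciferin released by CYP2C19-mediated hydroxylation of Luciferin-H EGE, 10uM (KM). Assay mix: 5nM enzyme, 50mM KPO4; 60 min at 37C with NADPH regeneration. Data normalized against 57uM ketoconazole.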

Test [11] is described as follows: Confirmation and Secondary Assay for Modulators of Hemoglobin Beta Chain Splicing at IVS2 654 locus (AID 910; active = well fitted curve in the direction sought with a large enough effect; an effect the other way counts as inactive or inconclusive;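 note: HeLa cells stably carrying EGFP split by mutant beta-globin IVS2-654 intron; % of control where 0% means no effect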). Particulars: HeLa EGFP-654 splicing reporter, GFP fluorescence, 48 h; series mostly up to 38.3 µM. The method, boiled down: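 HeLa cells stably expressing EGFP interrupted by β-globin IVS2-654 intron, seeded overnight in Opti-MEM/2% FCS, then treated 2 days at 37 °C. Restored splicing read as total peak GFP intensity per well by laser scanning cytometry (488 nm excitation, 500–520 nm emission); 500 nM antisense PNA as control.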

Test [12] is described as follows: Confirmation and Secondary Assay for Modulators of Hemoglobin Beta Chain Splicing at IVS2 705 locus (AID 930; active = well fitted curve in the direction sought with a large enough effect; an effect the other way counts as inactive or inconclusive;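 note: HeLa cells stably expressing the EGFP-705 splicing reporter; GFP fluorescence per well restored by corrected splicing of the IVS2-705 intron in EGFP; % of control where 0% means no effect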). Particulars: HeLa EGFP-705 splicing reporter, GFP fluorescence, 48 h; series mostly up to 38.3 µM. The gist of the method: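 HeLa EGFP-705 reporter; 500 cells/well, o/n 37C 5% CO2; cpd 2 d; 488 ex/500-520 em laser scan; total peak GFP intensity/well. Ref: 500 nM […] antisense PNA.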

Test [13] is described as follows: qHTS Assay for Lipid Storage Modulators (AID 1519; calls by dose curve). The conditions noted are these: Drosophila S3 cells, BODIPY lipid droplet/cell ratio, laser cytometry, cells loaded with oleic acid. The gist of the method:
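Cells seeded at 5,000 per well were treated with compounds over a concentration series and loaded with oleic acid (400 uM, as added). Lipid droplet fluorescence (488 nm excitation, 500-530 nm channel) was read by laser-scanning cytometry and normalized to 20 uM Triacsin C.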

Test [14] deals with Cytochrome P450 3A4 (Homo sapiens) (UniProt P08684). Nature of the test: qHTS Assay for Inhibitors and Substrates of Cytochrome P450 3A4 (AID 884; active = well fitted curve in the direction sought with a large enough effect; an effect the other way counts as inactive or inconclusive; note: potency is the fitted concentration of half-maximal effect; nearly all actives have a fitted effect of over 50% in size). Particulars: recombinant CYP3A4, Luciferin-PPXE luminescence; series mostly up to 57.1 µM. The gist of the method:
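20 nM human CYP3A4 with 25 uM Luciferin-PPXE (at KM) in 200 mM KPO4, preincubated 10 min with compound; NADPH regeneration started a 60 min RT reaction. Luciferin detected by luminescence, normalized to 57 uM ketoconazole as full inhibition.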

Test [15] addresses 3',5'-cyclic-AMP phosphodiesterase 4B (Homo sapiens) (UniProt Q07343). Briefly: qHTS Assay for Inhibitors of PDE-IV (AID 607; active = well fitted activation curve with a large enough effect in the main read-out, with a control signal flat, not every such curve was filed as active; note: % of control where 0% means no effect). The conditions noted are these: HEK293 ACTOne CNG channel cells, membrane potential fluorescence; series mostly up to 22.9 µM. The method, boiled down: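 Cell-based read-out of cAMP via a modified cyclic nucleotide-gated channel and membrane potential dye (535/590 nm) in HEK293 cells expressing PDE4 endogenously. Compounds tested up to 22.9 uM final; 100 uM RO 20-1724 reference.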

Test [16] deals with Ubiquitin carboxyl-terminal hydrolase 1 (Homo sapiens) (UniProt O94782). Briefly: Inhibitors of USP1/UAF1: Pilot qHTS (AID 504865; active = well fitted curve in the direction sought with a large enough effect; an effect the other way counts as inactive or inconclusive;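 note: rhodamine fluorescence freed from ubiquitin-rhodamine substrate followed over time; top concentration of the series differs between compounds; % is set by controls: 0 for no effect and ±100 for the full control effect; nearly all actives have a fitted effect of over 35% in size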). The conditions noted are these: purified USP1/UAF1, Ub-rhodamine cleavage fluorescence; series mostly up to 54.9 µM. The gist of the method:
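Deubiquitinase activity followed as kinetic rhodamine fluorescence release from 150 nM Ub-Rho. 1 nM USP1/UAF1 with compound, after 15 min room-temperature preincubation, in HEPES pH 7.8 buffer containing TCEP, EDTA, BSA and Tween-20.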

Test [17] in a line: qHTS profiling for inhibitors of Plasmodium falciparum proliferation (AID 504749; active = well fitted curve in the direction sought with a large enough effect; an effect the other way counts as inactive or inconclusive;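 note: 0% = DMSO vehicle and full inhibition = artemisinin control; nearly all actives have a fitted effect of over 60% in size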). Particulars: P. falciparum in erythrocytes, SYBR Green DNA, 72 h, at 28.7 µM (top of the series). The method, boiled down:
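P. falciparum-infected erythrocytes (0.3% parasitemia, 2.5% hematocrit) incubated with compound 72 h at 37 C, 5% CO2. Parasite DNA detected by SYBR Green after lysis, overnight at room temperature; normalised to 0.29 uM artemisinin and DMSO.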

Where [18] appears, read: at 7.69 µM (top of the series) unless noted.
[19] abbreviates: measured here: cell count channel max response.
[20] abbreviates: measured here: lipid channel max response.

Chain of Ubiquitin carboxyl-terminal hydrolase 1 (Homo sapiens) (O94782 whole entry, looked up): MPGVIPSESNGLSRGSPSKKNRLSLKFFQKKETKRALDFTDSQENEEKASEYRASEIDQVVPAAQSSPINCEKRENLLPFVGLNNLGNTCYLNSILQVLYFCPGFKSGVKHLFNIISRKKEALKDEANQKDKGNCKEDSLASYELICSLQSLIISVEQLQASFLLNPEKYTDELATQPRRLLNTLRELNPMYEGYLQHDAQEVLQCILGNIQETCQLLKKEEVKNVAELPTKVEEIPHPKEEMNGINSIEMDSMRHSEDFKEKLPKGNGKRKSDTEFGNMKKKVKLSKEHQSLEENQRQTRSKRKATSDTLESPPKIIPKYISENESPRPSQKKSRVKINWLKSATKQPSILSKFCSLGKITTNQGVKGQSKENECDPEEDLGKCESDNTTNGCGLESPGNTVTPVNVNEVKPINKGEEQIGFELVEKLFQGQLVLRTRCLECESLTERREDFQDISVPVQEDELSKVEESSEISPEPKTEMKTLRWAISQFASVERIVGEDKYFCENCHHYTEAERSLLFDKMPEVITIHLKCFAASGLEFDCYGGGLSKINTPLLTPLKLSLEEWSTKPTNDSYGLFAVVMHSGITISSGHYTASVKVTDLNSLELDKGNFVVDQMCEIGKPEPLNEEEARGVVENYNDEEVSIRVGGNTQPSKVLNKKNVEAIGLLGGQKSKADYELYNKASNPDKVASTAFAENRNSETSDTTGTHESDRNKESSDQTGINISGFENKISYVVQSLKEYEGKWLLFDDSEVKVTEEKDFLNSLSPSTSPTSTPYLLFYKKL
Chain of 3',5'-cyclic-AMP phosphodiesterase 4B (Homo sapiens) (Q07343 whole entry, looked up): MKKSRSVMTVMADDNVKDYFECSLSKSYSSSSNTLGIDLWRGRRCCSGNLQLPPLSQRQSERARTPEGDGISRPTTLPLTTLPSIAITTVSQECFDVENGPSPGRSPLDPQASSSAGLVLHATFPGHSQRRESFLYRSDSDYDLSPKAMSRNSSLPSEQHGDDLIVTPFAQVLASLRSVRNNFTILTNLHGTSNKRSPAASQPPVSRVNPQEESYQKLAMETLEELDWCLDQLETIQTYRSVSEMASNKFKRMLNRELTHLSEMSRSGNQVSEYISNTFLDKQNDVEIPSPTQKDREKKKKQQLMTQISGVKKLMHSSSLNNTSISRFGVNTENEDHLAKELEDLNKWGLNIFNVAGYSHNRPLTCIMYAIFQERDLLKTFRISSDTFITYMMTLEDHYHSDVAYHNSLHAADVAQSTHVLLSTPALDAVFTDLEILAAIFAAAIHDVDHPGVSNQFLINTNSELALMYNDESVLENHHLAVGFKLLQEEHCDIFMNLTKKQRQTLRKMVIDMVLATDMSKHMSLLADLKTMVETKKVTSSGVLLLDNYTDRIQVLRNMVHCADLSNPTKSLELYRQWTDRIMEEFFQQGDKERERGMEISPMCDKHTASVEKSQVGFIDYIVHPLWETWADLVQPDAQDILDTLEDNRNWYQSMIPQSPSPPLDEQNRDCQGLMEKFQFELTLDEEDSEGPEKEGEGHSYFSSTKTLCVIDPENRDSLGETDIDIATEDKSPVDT
Chain of Cytochrome P450 1A2 (Homo sapiens) (P05177 whole entry, looked up): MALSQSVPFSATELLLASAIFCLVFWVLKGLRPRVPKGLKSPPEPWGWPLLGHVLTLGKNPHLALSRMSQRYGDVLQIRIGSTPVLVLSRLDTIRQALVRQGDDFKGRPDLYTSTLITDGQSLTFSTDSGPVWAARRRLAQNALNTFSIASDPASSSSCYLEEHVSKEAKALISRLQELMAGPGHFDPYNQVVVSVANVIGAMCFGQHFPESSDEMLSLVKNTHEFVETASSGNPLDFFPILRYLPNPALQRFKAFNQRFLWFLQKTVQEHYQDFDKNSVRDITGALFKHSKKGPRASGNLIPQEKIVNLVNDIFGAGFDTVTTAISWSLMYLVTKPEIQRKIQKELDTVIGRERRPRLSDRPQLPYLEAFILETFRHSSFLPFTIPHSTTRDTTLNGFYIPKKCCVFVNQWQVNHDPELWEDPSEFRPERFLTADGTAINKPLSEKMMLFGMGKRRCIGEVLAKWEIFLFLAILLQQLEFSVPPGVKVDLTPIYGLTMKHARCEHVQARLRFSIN
Chain of Cytochrome P450 3A4 (Homo sapiens) (P08684 whole entry, looked up): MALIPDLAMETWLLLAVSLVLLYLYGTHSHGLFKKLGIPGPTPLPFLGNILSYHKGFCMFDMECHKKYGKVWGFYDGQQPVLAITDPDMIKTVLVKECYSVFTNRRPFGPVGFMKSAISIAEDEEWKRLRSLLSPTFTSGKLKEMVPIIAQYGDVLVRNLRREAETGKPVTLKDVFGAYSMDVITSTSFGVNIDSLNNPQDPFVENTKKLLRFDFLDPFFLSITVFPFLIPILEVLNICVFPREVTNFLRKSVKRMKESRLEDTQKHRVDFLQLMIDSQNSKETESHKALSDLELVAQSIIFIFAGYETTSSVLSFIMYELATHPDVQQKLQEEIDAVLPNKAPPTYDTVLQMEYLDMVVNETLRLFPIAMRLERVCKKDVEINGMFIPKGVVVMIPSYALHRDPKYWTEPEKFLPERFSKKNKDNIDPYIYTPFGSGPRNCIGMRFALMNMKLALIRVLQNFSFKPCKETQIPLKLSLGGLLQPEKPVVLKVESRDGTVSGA
Chain of Cytochrome P450 2C19 (Homo sapiens) (P33261 whole entry, looked up): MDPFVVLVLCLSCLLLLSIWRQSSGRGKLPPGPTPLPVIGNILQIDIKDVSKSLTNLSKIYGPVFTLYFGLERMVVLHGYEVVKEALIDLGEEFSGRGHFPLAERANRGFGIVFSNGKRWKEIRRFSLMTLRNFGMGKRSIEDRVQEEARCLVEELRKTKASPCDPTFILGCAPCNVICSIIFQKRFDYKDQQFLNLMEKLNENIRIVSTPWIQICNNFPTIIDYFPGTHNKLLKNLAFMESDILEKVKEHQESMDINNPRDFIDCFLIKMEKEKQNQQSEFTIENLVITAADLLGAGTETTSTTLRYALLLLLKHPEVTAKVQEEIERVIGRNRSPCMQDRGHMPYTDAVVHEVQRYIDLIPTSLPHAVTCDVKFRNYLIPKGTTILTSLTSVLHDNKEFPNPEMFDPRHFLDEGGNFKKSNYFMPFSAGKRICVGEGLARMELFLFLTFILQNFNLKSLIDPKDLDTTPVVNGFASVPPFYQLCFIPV

As to `COc1ccccc1-c1cncnc1NCc1cccc(C)c1`, the Potency was > 11.4 µM (inactive) in [1]; 5.01 µM (active) in [3]; > 46 µM (inactive) in test [6]; > 46 µM (inactive) in test [7]; 0.398 µM (active) in [10]. For the same compound, the activity change, negative = inhibition in test [2] (setting [18]) is -3.97% (inactive); in test [4], -21.2% (inactive); in test [13] (at 57.5 µM (top of the series)), 10.8% (inactive). Besides, the activity, negative = inhibition in [5] (setting [18]) was -6.93% (inactive). The Potency entry in test [8], in [9] and in test [11] was “inactive” throughout. Also, the result in test [12] was inactive. For the same compound, the max response in test [13] (setting [19]) came out at 7.88%; in test [13] (setting [20]), 19.2%.
Take `COCCNc1nc(-c2cccc(OC)c2)nc2ccccc12`: the Potency in test [1] is > 11.4 µM (inactive); in [3], 0.2 µM (active); in test [6] it was > 46 µM (inactive); in test [7] it was > 46 µM (inactive); in [14] it was 5.01 µM (active). In addition, the activity change, negative = inhibition was -3.79% (inactive) in test [2] (setting [18]), 0.846% (inactive) in [4] and -5.01% (inactive) in test [13] (at 57.5 µM (top of the series)). For the same compound, the activity, negative = inhibition in test [5] (setting [18]) is -13.7% (inactive). The Potency entry in [8], in test [9] and in test [11] was “inactive” each time. In test [12], the call was inactive. Besides, the max response in [13] (setting [19]) was 5.13%; in [13] (setting [20]), -0.48%.
For the compound `CN1CCCC[C@@H]1CCN1c2ccccc2Sc2ccc(S(C)=O)cc21` (stereo not given in full), the Potency in test [1] was > 11.4 µM (inactive); in [6], > 20.6 µM (inactive) and > 46 µM (inactive); in test [7], > 20.6 µM (inactive) and > 9.22 µM (inactive). In addition, the activity change, negative = inhibition in test [2] (at 7.69 µM (top of the series)) is -6.82% (inactive); in test [2] (at 17.2 µM (top of the series)), 10.1% (inactive); in test [4] it was 1.36% (inactive); in test [13] (at 25.7 µM (top of the series)), -3.11% (inactive). The Potency entry in test [3], in test [8], in [15] and in [16] was “inactive” each time. The activity, negative = inhibition in test [5] (at 7.69 µM (top of the series)) is 0.0805% (inactive); in test [5] (at 17.2 µM (top of the series)), -1.79% (inactive); in test [17] (parasite line A), 1.72% (inactive); in test [17] (parasite line B), 1.85% (inactive). Further, the max response was -6.84% in test [13] (setting [19]) and -7.46% in [13] (setting [20]).
On to `COc1ccc(C(=O)N2CCC3(CCN(C(=O)Nc4cccc(F)c4)CC3)CC2)cc1`, for which the results for the Potency in [1] and in test [7] were > 11.4 µM (inactive) and > 46 µM (inactive), respectively. Besides, the activity change, negative = inhibition is -28.3% (inactive) in [2] (setting [18]), 7.36% (inactive) in test [4] and 6.16% (inactive) in test [13] (at 57.5 µM (top of the series)). Besides, the Potency result in test [3], in [8] and in test [15] was “inactive” in each case. For the same compound, the activity, negative = inhibition in test [5] (setting [18]) was -5.59% (inactive). Also, the max response in [13] (setting [19]) turned out to be 13.8%; in test [13] (setting [20]), 22%.
As for `CS(=O)(=O)Nc1cccc(-c2nc(N3CCOCC3)c3ccccc3n2)c1`, the Potency is > 11.4 µM (inactive) in test [1]; 5.01 µM (active) in test [3]; > 46 µM (inactive) in test [6]; > 46 µM (inactive) in test [7]; 1.58 µM (active) in test [14]. In addition, the activity change, negative = inhibition in test [2] (setting [18]) was -11.2% (inactive); in test [4], 27.4% (inactive); in test [13] (at 57.5 µM (top of the series)), 2.88% (inactive). Also, the activity, negative = inhibition in test [5] (setting [18]) was -10.3% (inactive). The Potency entry in [8], in [9] and in [16] was “inactive” in each case. Moreover, the outcome in test [12] was inactive. Further, the max response in test [13] (setting [19]) is -24.3%; in test [13] (setting [20]), -22%.
With `COc1ccc2[nH]cc(CCNc3ncncc3-c3ccccc3CN(C)C)c2c1`, the Potency was > 11.4 µM (inactive) in test [1]; 20 µM (active) in [3]; > 46 µM (inactive) in [6]; > 46 µM (inactive) in [7]; 0.631 µM (active) in test [14]. Besides, the activity change, negative = inhibition in test [2] (setting [18]) was -7.44% (inactive); in test [4], -7.95% (inactive); in [13] (at 57.5 µM (top of the series)), 2.99% (inactive). In addition, the activity, negative = inhibition in test [5] (setting [18]) was 0.332% (inactive). Further, the Potency entry in [8], in test [15], in [9], in test [11] and in [16] was “inactive” in each case. The result in test [12] was inactive. Moreover, the max response was -0.105% in test [13] (setting [19]) and 4.99% in test [13] (setting [20]).
